Assay outcomes as filed in PubChem BioAssay.
Rows were chosen to be rich in hits. Some 1.1% of all compounds tested hit in one or more screens of this group.
NR5A2 inv ag: inverse agonists of human LRH-1 (NR5A2); O00482; HEK293T StAR-luciferase reporter, LRH-1 transfected, 24 h; inhibition, % at 3.6 µM; hit rate 0.13% among 360,000; AID 602396;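 active = inhibition above the mean inhibition of all tested compounds plus 3 SD, cut at about 73% in these data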;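 note: 0% = DMSO wells and 100% = reporter-only cells lacking LRH-1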
NCOA3 inh: human NCOA3 inhibition; AID 588352; hit rate 0.17% among 360,000; Q9Y6Q9; inhibition, % at 3.6 µM; HEK293 GAL4-SRC3 luciferase reporter, luminescence;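 active = inhibition above a per-campaign cutoff, the mean of all compounds plus 3 SD, cut at about 60% in these data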;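 note: 0% = DMSO-treated cells and 100% = gossypol-treated cells at 36 µM; higher means less SRC3-driven luciferase light from the GAL4 reporter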
COUP-TFII inh: inhibitors of human COUP-TFII (NR2F2); P24468; HEK293T NGFI-A luciferase reporter, luminescence; inhibition, % at 8.6 µM; hit rate 0.7% among 370,000; AID 686940;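 active = inhibition above a per-plate cutoff, mean inhibition of test wells between control levels plus 3 SD, cut at about 38% in these data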;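 note: cells cotransfected with COUP-TFII expression vector driving the NGFI-A reporter; 0% = median of COUP-TF2 test wells and 100% = reporter-only cells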
SRC2 inh: inhibits human steroid receptor coactivator 2; HEK293 GAL4-SRC2 luciferase reporter, luminescence; inhibition, % at 9 µM; hit rate 0.17% among 370,000;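 active = inhibition above the mean inhibition of all tested compounds plus 3 SD, set per campaign, cut at about 52% in these data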;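 note: 0% = DMSO treated cells and 100% = cells given Gossypol at 36 µM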
GalR3 antag: blocks the human galanin receptor 3. hit rate 0.44% among 360,000. HEK293 GalR3-CNG cAMP membrane potential fluorescence; galR3 body fused to GalR1 C-terminus. inhibition, % at 3 µM. AID 651719. O60755;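 active = inhibition above the screen-wide average plus 3 SD, cut at about 13% in these data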;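 note: forskolin and galanin both at EC90 stimulate the cells; cAMP rise reported by CNG channel membrane potential dye signal; 0% = forskolin plus galanin with DMSO and 100% = forskolin alone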
SRC1 inh: inhibits human SRC1 coactivator; Q15788; HEK293 GAL4-SRC1 luciferase reporter, luminescence; inhibition, % at 3.6 µM; hit rate 0.12% among 360,000;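 active = inhibition above the campaign mean plus 3 SD, with each screening campaign given its own cutoff, cut at about 60% in these data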;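 note: 0% = DMSO treated cells and 100% = gossypol at 36 µM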
Gal4-VP16 ctr: inhibits VP16 reporter, flagging COUP-TFII antagonist hits. shares compounds with COUP-TFII inh. HEK293 Gal4-VP16 luciferase reporter, luminescence. inhibition, % at 8.5 µM. hit rate 25% among 2,500. AID 687007; in the data active = inhibition above about 13%
COUP-TFII conf: confirmation of human COUP-TFII (NR2F2) inhibitors. inhibition, % at 8.5 µM. hit rate 45% among 2,500. shares compounds with COUP-TFII inh. HEK293 NGFI-A luciferase reporter, luminescence. AID 687008;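 active = mean inhibition over three repeats above a set limit taken from the earlier primary screen, cut at about 38% in these data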;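 note: 100% = cells given the luciferase reporter alone without the COUP-TF2 vector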
Numbers without * were called inactive; / = no result given.

SMILES	NR5A2 inv ag	NCOA3 inh	COUP-TFII inh	SRC2 inh	GalR3 antag	SRC1 inh	Gal4-VP16 ctr	COUP-TFII conf
COC(=O)[C@]12C[C@H](CC(=O)NCc3cccs3)C(=O)N(Cc3ccco3)C1=C[C@H](COCc1ccccc1)O[C@@H]2C	/	/	-14.5	-4.3	/	/	/	/
OCCCNc1ncnc2scc(-c3ccc(Cl)cc3)c12	15.2	38.6	38.3*	50.6	-9.5	49.8	0.3	13.8
Cc1ccccc1-n1nc(C)c2cc(C(=O)N3CCOCC3)sc21	18.5	-4.0	3.2	-11.8	-5.2	-29.4	/	/
CCCCN(CC)Cc1ccc(CNC(=S)Nc2c(C)cc(C)cc2C)o1	2.9	4.8	-6.0	23.2	-5.7	-8.6	/	/
N#Cc1ccc(-c2ccc(OCC(=O)Nc3cccnc3)cc2)cc1	37.0	-8.1	47.0*	53.3*	7.5	-15.4	-4.3	23.4
O=C(NCc1cccs1)C1CCC(CNS(=O)(=O)c2cccc3cccnc23)CC1 (stereo unspecified)	/	/	4.7	-12.3	/	/	/	/
CC(=O)c1c(C)[nH]c(C(=O)OCC(=O)Nc2cccc(S(=O)(=O)N3CCCC3)c2)c1C	46.2	40.6	65.6*	19.4	-10.7	36.1	-14.6	36.2
Cc1ccc(-c2nc(CS(=O)CC(=O)NCCCN3CCN(Cc4ccccc4)CC3)c(C)o2)cc1 (stereo unspecified)	18.6	46.6	41.1*	-16.1	-11.3	8.5	-6.1	20.9
COc1ccccc1NS(=O)(=O)c1cc(NC(=O)c2ccc(Cl)nc2)ccc1Cl	38.2	39.6	68.0*	17.9	-12.9	23.0	15.4*	59.8*
CC(C)N1C/C(=C/c2ccsc2)C(=O)/C(=C/c2ccsc2)C1	9.4	10.6	46.9*	-49.0	-0.9	12.5	37.9*	68.0*
CC(C)CNc1ncnc2c1ncn2[C@H]1CN(Cc2ccc(-c3ccccc3)cc2)C[C@@H](CO)O1	11.8	6.6	61.0*	-3.4	-6.6	18.0	5.5	43.1*
Cc1cc(=O)oc2c(C(=O)/C=C/c3ccccc3)c(O)ccc12	15.1	-11.5	5.6	5.9	-0.9	-24.1	/	/
NC1=NC[C@H](Cc2ccc(O)cc2)N1CCCCC1CCCCC1	32.7	18.1	38.4*	8.1	-5.0	9.0	14.7*	25.6
C[n+]1ccc(/C=C/c2c[nH]c3ccc(F)cc23)cc1	14.8	-8.4	37.9*	-8.5	-7.5	18.1	4.9	23.9
COc1ccc(C(=O)OCCN(C)C2CN(Cc3cn(Cc4cccc(F)c4)nn3)S(=O)(=O)C2)cc1OC (stereo unspecified)	/	/	-10.8	-18.2	/	/	/	/
COc1ccc2c(c1)/C(=C\c1cccc(/C=C3/C(=O)Nc4ccc(OC)cc43)n1)C(=O)N2	22.1	19.0	69.8*	54.8*	-1.2	3.3	75.1*	95.3*
O=S(=O)(CC1NCc2cc(F)ccc21)NCc1ccccc1 (stereo unspecified)	/	/	-7.5	6.0	/	/	/	/
COc1ccc(N(C(=O)c2ccco2)C(C(=O)NC2CCCCC2)c2cccs2)cc1OC (stereo unspecified)	9.0	11.8	-2.8	0.0	-1.7	-9.7	/	/
Cc1c(/C(O)=C2\C(=O)C(=O)N(CCCN(C)C)C2c2ccccc2)cnn1-c1ccccc1 (stereo unspecified)	29.7	27.7	50.5*	33.4	-6.9	24.6	1.3	9.7
Cc1nc(C)c(C(=O)NCc2ccc(Cl)cc2)o1	-12.4	24.7	/	/	/	18.7	/	/
Cc1ccc(S(=O)(=O)c2cccc(S(=O)(=O)N3CCCC3)c2)cc1S(=O)(=O)N1CCCC1	4.1	12.7	61.2*	28.5	-4.4	15.9	10.7	24.1
O=C(O)CC(SCC(=O)Nc1ccc(Cl)c(S(=O)(=O)N2CCOCC2)c1)C(=O)O (stereo unspecified)	2.8	3.6	-7.5	16.5	-1.8	0.1	/	/
Cc1ccc(Cl)cc1N1CCN(C(=O)CN(C2CCCCC2)S(C)(=O)=O)CC1	11.6	-8.5	40.1*	9.0	-7.7	-4.1	3.1	13.1
OC1OC2COC(c3ccccc3)OC2C(O)C1O (stereo unspecified)	/	/	-5.2	11.9	-6.4	/	/	/
C[n+]1ccn(CC(=O)c2cccs2)c1	14.2	10.7	3.5	7.6	-7.8	-8.7	/	/
SMILES	NR5A2 inv ag	NCOA3 inh	COUP-TFII inh	SRC2 inh	GalR3 antag	SRC1 inh	Gal4-VP16 ctr	COUP-TFII conf
Cc1cc(N2CCCC2=O)cc(C)c1S(=O)(=O)NCCOc1ccc(C(C)(C)C)cc1	-4.0	26.1	43.6*	18.9	-11.1	-137.1	-0.9	18.6
C#CCN1C(C(=O)OC)CN(CCCCCC)CCS1(=O)=O (stereo unspecified)	/	/	9.4	10.3	/	/	/	/
CC(=O)N1CCCC(c2cc(C(=O)Nc3ccccc3)no2)C1 (stereo unspecified)	32.5	31.2	41.0*	44.5	-8.7	24.9	16.6*	59.1*
COC(=O)[C@]12C[C@H](CC(=O)NCc3ccc(C)o3)C(=O)N(Cc3ccccc3)C1=C[C@H](C(C)(C)C)O[C@@H]2C	/	/	-0.7	12.4	-1.7	/	/	/
C=CC[C@@]1(c2ccc(Br)cc2OC)Oc2ccccc2-c2nccnc21	/	/	2.2	12.7	/	/	/	/
CN(C)S(=O)(=O)Oc1ccc(C(=O)Nc2cccc(Cl)c2)cc1	-92.1	-60.7	-18.5	-34.0	-2.0	-46.9	/	/
O=S(=O)(C/C(=C/CO)S(=O)(=O)c1ccccc1)c1ccccc1	-59.2	-39.4	76.1*	72.1*	4.4	-99.3	37.5*	57.9*
COC(=O)[C@]12C[C@H](CC(=O)NCCC(C)C)C(=O)N(CCc3ccc(OC)c(OC)c3)C1=C[C@H](C(C)C)O[C@@H]2C1CC1	/	/	1.0	24.0	/	/	/	/
CC(C)C[C@@H]1COc2cc(Br)ccc2S(=O)(=O)N1Cc1cn(Cc2ccccc2)nn1	/	/	-3.2	14.3	/	/	/	/
OC(c1ccc(-c2ccccc2)cc1)c1ncc(-c2ccccc2)[nH]1 (stereo unspecified)	4.7	8.6	56.5*	-12.5	-6.2	9.3	-9.6	-15.1
Cc1nc2c(-c3ccc(Cl)cc3)cnn2c(N)c1-c1ccc(F)cc1	29.1	49.6	52.4*	42.3	-10.2	49.5	0.8	68.1*
COc1ccc(C(=O)N/N=C(\C)c2ccccn2)cc1OC	35.1	18.5	-45.3	14.9	-1.2	14.7	/	/
Cc1ccc(CN2CCCCC(NC(=O)c3ccc(COc4ccccc4)cc3)C2=O)cc1 (stereo unspecified)	/	/	50.8*	18.1	/	/	-10.0	22.7
N#Cc1c(N)nc(SCC(=O)NC2CCCCC2)c(C#N)c1-c1ccc(Cl)cc1	-0.3	-12.7	31.0	3.6	-0.1	-3.6	/	/
CC(C)C[C@H]1COc2cccc(F)c2S(=O)(=O)N1Cc1cn(Cc2ccc(C(F)(F)F)cc2)nn1	/	/	-28.1	2.8	/	/	/	/
